A number with no mark means an inactive call.
What follows are molecules tested on TDF (assay: H1.0 immunofluorescence intensity relative to DMSO (% of DMSO); higher = stronger H1.0 induction, active = 120 or more). Settings: concentration: 10 µM; 24 h.
In short: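 H1.0 nuclear intensity or cell number is stated as percent of the plate control, based on the median of replicates, and HCC1569 values were smoothed for positional effects. These came from HCC1569 and TDF cells treated with compounds at 10 µM for 24 h at 37 °C in triplicate, then fixed in 3.7% formaldehyde and stained with a rabbit anti-H1.0 antibody, an AlexaFluor 647 secondary and DAPI.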
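Note: TDF is a line of transformed human dermal fibroblasts of mesenchymal origin.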

Structure (SMILES)	H1.0 immunofluorescence intensity
Cl.Cl.OCCN1CCN(CCC=C2c3ccccc3Sc3ccc(C(F)(F)F)cc32)CC1 [cis-(Z)-Flupenthixol dihydrochloride]	102
CCC(C(=O)C(C)C(O)C(C)CCc1ccc(C)c(O)c1C(=O)[O-])C1OC(CC)(C2CCC(O)(CC)C(C)O2)CC1C.[Na+] (configuration not stated) [Lasalocid A]	105
O=C(O)CNC(=O)C(=O)O [2-(carboxymethylamino)-2-oxoacetic acid]	93.7
COc1cc2nccc(Oc3ccc(NC(=O)Nc4ccc(F)cc4F)c(F)c3)c2cc1OC	103
COC1(C2=NCCN2)COc2ccccc2O1.Cl (configuration not stated)	89.4
O=c1cc(N2CCOCC2)oc2c1ccc1ccccc12 [NU 7026 - 2-(4-Morpholinyl)-4H-naphthol[1,2-b]pyran-4-one]	94
CCCCCCCCCCCCCCCC(=O)C(F)(F)F	93.3
NC(=O)c1ccc(-c2nc(-c3ccc4c(c3)OCCO4)c(-c3ccccn3)[nH]2)cc1 [Casein Kinase I Inhibitor, D4476]	95.4
Cl.NCCS [Cysteamine hydrochloride]	91.2
CNCCC(Oc1ccccc1OC)c1ccccc1.Cl (configuration not stated) [Nisoxetine.HCl]	92.1
CN(C)CCN1C(=O)c2ccccc2N(C)c2ccccc21 [Dibenzepine]	97.7
Cc1cccc(C)c1OCC(N)C(C)C.I (configuration not stated)	91.3
